Screening data: PubChem BioAssay, National Center for Advancing Translational Sciences (NCATS)
Hits are enriched below; roughly 2.4% of the tested compounds scored in any of these assays.
WRN inhibitor – blocks human WRN helicase; WRN helicase unwinding, fluorescent forked duplex, kinetic; Potency, µM (top dose mostly 114 µM), for inactives: at the highest dose activity change, negative = inhibition, usual class: inhibitors; 360,000 tested, 0.46% active; note: % is set by controls: 0 for no effect and ±100 for the full control effect; nearly all actives have a fitted effect of over 55% in size
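Screening of the MLSMR collection measured strand separation of a quenched forked DNA duplex (100 nM) by 20 nM WRN with 2 mM ATP, all final. Compounds were preincubated with enzyme 15 min at room temperature.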
POLB inh – blocks human DNA polymerase beta activity. Pol beta primer extension/strand displacement, fluorescence kinetic. 340,000 tested, 1.3% active. AID 485314. Potency, µM (highest dose often 114 µM), without a hit: top-dose activity change, negative = inhibition, most hits filed as inhibitors; note: % is set by controls: 0 for no effect and ±100 for the full control effect
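Preincubation: enzyme (10 nM) with compound, 15 min, RT. Reaction: substrate added to 50 nM final. Reads: 0 and 10 min. Analysis: normalized, Hill fit.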
FEN1 inh – inhibitors of human flap endonuclease 1. P39748. 390,000 tested, 0.35% active. Recombinant FEN1 flap cleavage, fluorescence, 15 min. Potency, µM (top dose mostly 114 µM), inactives show at the top dose activity change, negative = inhibition, hits mostly inhibitors. AID 588795; note: % is set by controls: 0 for no effect and ±100 for the full control effect; nearly all actives have a fitted effect of over 65% in size
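Potency values derive from four-parameter Hill fits of normalized qHTS data. The reaction used 10 nM FEN1 preincubated 15 min at room temperature with compound, then 50 nM DNA substrate, read at 0 and 15 min.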
POLK inh – inhibitors of human DNA polymerase kappa. Q9UBT6. purified Pol kappa, fluorescent DNA synthesis assay, 10 min. Potency, µM (doses to about 107 µM), inactives show at the highest dose activity, negative = inhibition, usual class: inhibitors. 400,000 tested, 0.53% active. AID 588579; note: % is set by controls: 0 for no effect and ±100 for the full control effect
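10 nM Pol kappa preincubated 15 min at room temperature with compounds, then reaction started with substrate at 50 nM final. Fluorescence read kinetically at 0 and 10 min; buffer-only wells served as negative control.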
POLH inh – blocks human DNA polymerase eta activity; recombinant Pol eta, fluorescent DNA replication assay; Potency, µM (doses to about 114 µM), without a hit: at the top dose activity change, negative = inhibition, actives largely listed as inhibitors; 390,000 tested, 1.2% active; note: % is set by controls: 0 for no effect and ±100 for the full control effect
Target sequence (Q9Y253 whole entry, looked up): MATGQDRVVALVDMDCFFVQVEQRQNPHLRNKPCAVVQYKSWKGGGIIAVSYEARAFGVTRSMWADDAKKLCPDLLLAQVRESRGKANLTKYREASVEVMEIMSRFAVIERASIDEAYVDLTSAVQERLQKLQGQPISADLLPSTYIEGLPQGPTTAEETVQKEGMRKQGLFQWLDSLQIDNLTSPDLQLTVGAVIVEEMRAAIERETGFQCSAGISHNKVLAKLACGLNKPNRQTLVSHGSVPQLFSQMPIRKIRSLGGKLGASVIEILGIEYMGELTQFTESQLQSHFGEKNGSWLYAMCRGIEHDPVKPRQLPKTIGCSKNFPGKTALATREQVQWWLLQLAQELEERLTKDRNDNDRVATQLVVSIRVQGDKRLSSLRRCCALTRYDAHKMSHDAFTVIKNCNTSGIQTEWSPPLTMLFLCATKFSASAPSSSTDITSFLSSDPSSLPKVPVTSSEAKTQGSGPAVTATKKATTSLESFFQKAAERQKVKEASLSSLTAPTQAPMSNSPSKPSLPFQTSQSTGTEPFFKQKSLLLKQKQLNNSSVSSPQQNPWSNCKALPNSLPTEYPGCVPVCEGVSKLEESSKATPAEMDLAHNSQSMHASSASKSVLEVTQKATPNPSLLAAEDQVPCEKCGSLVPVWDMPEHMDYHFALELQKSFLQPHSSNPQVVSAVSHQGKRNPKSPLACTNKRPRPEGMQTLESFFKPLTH
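Pol eta (10 nM) was preincubated with compounds for 15 min at room temperature, after which fluorescent replication substrate (50 nM final) was added to start the reaction. Fluorescence was read kinetically at 0 and 10 min.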
Pol iota inh – inhibitors of human DNA polymerase iota; Q9UNA4; Pol iota fluorescent replication assay, 10 min; Potency, µM (doses to about 115 µM), for the others: at the top dose activity, negative = inhibition, actives largely listed as inhibitors; 390,000 tested, 1% active; AID 588590
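Pol iota at 10 nM preincubated 15 min with compounds at room temperature; reaction started with fluorescent substrate, 50 nM final. Fluorescence read kinetically at 0 and 10 min; buffer-only wells as negative control.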
* marks the source's active call; other numbers are inactive results; ? = inconclusive; / = no result shown; ! = not confirmed by another sample; [ ] = dose if it differs, or a comment. Calls come from the whole dose curve; as a rule, active = well fitted curve in the direction sought with a large enough effect; inconclusive = small, poorly fitted or top-dose-only effect, or another doubt; inactive = no such curve, though single readings can be large; an effect the other way counts as inactive or inconclusive. Potency is the fitted concentration of half-maximal effect.

SMILES	WRN inhibitor	POLB inh	FEN1 inh	POLK inh	POLH inh	Pol iota inh
CN(C)/C=C1\C(=O)ON=C1c1ccccc1	1.8%	15.4%	-4.7%	-14.6%	-2.2%	34.5%
Cc1ccc(NC(=O)CN(CCc2ccccc2)S(=O)(=O)c2ccccc2)c(C)c1	/	3.3%	-0.9%	-11.7%	-9.2%	4.3%
Cc1cccc(NC(=O)CSc2nnc(-c3ccco3)c(-c3ccco3)n2)c1C	31.6µM*	22.4µM*	?	31.6µM*	12.6µM*	2µM*
CN(Cc1ccccc1)/[N+]([O-])=N/Oc1ccc([N+](=O)[O-])cc1[N+](=O)[O-]	/	/	1.3%	0.9%	/	?
Cc1ccc(CCNC(=O)c2ccc3c(c2)N(Cc2ccccc2F)C(=O)c2ccccc2S3=O)cc1 (configuration not stated)	/	36.8%	-1.5%	-0.5%	-22.2%	17.5%
COc1ccc(NC(=O)c2ncn(-c3ccccc3)n2)cc1Cl	/	0.0%	3.5%	7.0%	-17.6%	11.1%
Cc1ccc(S(=O)(=O)c2cc3c(=O)n4ccccc4nc3n(Cc3ccco3)c2=N)cc1C	-3.6%[57.1 µM]	8.91µM*	-4.8%	-4.5%	-25.2%	?
Cc1cc(Cl)ccc1NC(=O)CN1C(=O)COc2ccc(S(=O)(=O)Nc3ccccc3)cc21	/	4.2%	3.2%	-6.2%	-4.3%	-13.1%
Cc1cc(C)c2c(=O)n(CC(=O)N3CCC(N4CCCCC4)CC3)sc2n1	2.2%	31.5%	?	-5.8%	-14.0%	17.2%
C[n+]1ccc(/C=C/c2ccc([N+](C)(C)C)cc2)c2ccccc21	/	/	22.4µM*	?	/	?
O=C(CNC(=O)c1ccc(F)cc1)N/N=C/c1cc(Br)ccc1OC(=O)/C=C/c1ccco1	-9.7%[11.6 µM]	?	14.8%	-18.6%	56.2µM*	?
[N-]=[N+]=NCCN1CCN(CCc2ccccc2)CCC1=O	-2.0%	16.7%	19.1%	2.0%	-19.9%	50.1%
CC(C)n1cc(/C=N/Nc2ccc(Cl)c(C(=O)O)c2)c2ccccc21	/	31.6µM*	/	/	/	/
O=C1C=C(Nc2ccccc2)c2ccccc2C1=O	3.4%[11.6 µM]	-2.2%	-9.1%	2.1%	?	22.4µM*
O=C(/C=C/c1ccco1)OCn1nnc2ccccc2c1=O	-3.0%	20µM*	-2.2%	-3.6%	-5.2%	29.3%
CCN(C)c1ccc(/C=C/c2ccnc3ccccc23)cc1	/	/	-5.2%	-1.9%	/	?
CC(C)c1ccc(/C=c2\sc3nc(-c4ccncc4)nn3c2=O)cc1	-16.3%	7.1%	-9.9%	-10.1%	?	-2.3%
CC1Cc2ccccc2N1C(=O)COC(=O)c1ccc(O)cc1 (configuration not stated)	7.4%	4.9%	-4.7%	14.8%	-8.3%	10.8%
CSCC[C@H](NC(=O)CNC(=O)CNC(=O)[C@H](CO)NC(=O)[C@H](CCCNC(=N)N)NC(=O)[C@H](CO)NC(=O)[C@H](CC(C)C)NC(=O)[C@H](CC(C)C)NC(=O)CNC(=O)[C@H](C)NC(=O)[C@H](CC(C)C)NC(=O)[C@H](CCCNC(=N)N)NC(=O)[C@H](Cc1cnc[nH]1)NC(=O)[C@@H](NC(=O)[C@@H](N)C(C)C)[C@@H](C)O)C(=O)N[C@H](C(=O)N[C@@H](CCCCN)C(=O)N[C@@H](CO)C(=O)N[C@@H](CC(N)=O)C(=O)N[C@@H](Cc1ccccc1)C(=O)N[C@H](C(=O)N1CCC[C@H]1C(=O)N[C@H](C(=O)N[C@@H](CC(N)=O)C(=O)N[C@H](C(=O)NCC(=O)N[C@@H](CO)C(=O)N[C@@H](CCCCN)C(=O)N[C@@H](C)C(=O)N[C@@H](Cc1ccccc1)C(N)=O)C(C)C)[C@@H](C)O)C(C)C)C(C)C	/	/	/	14.8%[60.1 µM]	/	/
CC(C)c1cc(C(=O)NC(C)c2ccccc2)no1 (configuration not stated)	/	-23.6%	-1.0%	-9.8%	-26.6%	-0.4%
COc1ccccc1C(=O)NC1(C(F)(F)F)NC(=O)N(CCc2ccccc2)C1=O (configuration not stated)	/	4.0%	-9.5%	-9.1%	-8.3%	79.4µM*
CCOc1ccc(-c2cc3nc(C4CCN(C(=O)OC(C)(C)C)CC4)c(C(=O)Nc4ccc(C)c(F)c4)cn3n2)cc1	/	26.5%	1.9%	3.8%	-17.5%	26.1%
CC12CCC=CC1C(c1cccc([N+](=O)[O-])c1)N(Cc1ccccc1)C2=O (configuration not stated)	/	/	-6.6%	-23.5%	/	-24.0%
CC1(C)C(=O)Nc2ccccc2N1C(=O)CSc1ncccn1	-4.6%[11.6 µM]	?	-15.2%	?	?	44.7µM*
Nc1ccc(/C=C/c2ccc(N)cc2S(=O)(=O)O)c(S(=O)(=O)O)c1	/	/	/	3.16µM*	/	/
SMILES	WRN inhibitor	POLB inh	FEN1 inh	POLK inh	POLH inh	Pol iota inh
CCOc1ccc(N(C)C(CNS(=O)(=O)c2ccccc2)c2ccccc2)cc1 (configuration not stated)	/	-2.0%	2.7%	-7.6%	/	13.1%
CCN(CC(=O)NC1CCS(=O)(=O)C1)S(=O)(=O)c1ccc(F)cc1 (configuration not stated)	-21.5%	15.8µM*	-5.0%	-22.5%	?	-45.6%
O=C1C=C(O)c2cccc3cccc1c23	-9.2%[57.1 µM]	-7.8%	2µM*	-6.1%	-0.5%	12.7%
CC(Nc1nc(-c2ccc(F)cc2)cs1)c1nc2cc(Cl)c(Cl)cc2n1CCCO (configuration not stated)	-9.5%	/	-4.8%	2.8%	-0.3%	?
O=c1cc(O)c2c(=O)n(Cc3ccccc3)c3ccccc3c2o1	?	25.1µM*	?	-8.0%	?	?
CC(C)(C)N=Cc1c(O)ccc2oc3c(c12)CCCC3	3.1%[11.6 µM]	0.1%	-31.7%	-75.1%	39.8µM*	?
C=CCNC(=O)CN1CCC(O)(c2ccc(F)cc2)CC1	-3.7%[57.1 µM]	-1.9%	1.6%	-9.8%[60.1 µM]	-13.5%	100µM*
O[C@@H]1COC2[C@@H](O)CO[C@@H]21 (some centres not stated)	/	/	/	-14.0%[12 µM]	/	/
CCCc1nc2sc3c(SCC(=O)NCc4ccco4)ncnc3c2c2c1CCC2	39.8µM*	10µM*	?	28.2µM*	14.1µM*	?
Cn1ccc(C(=O)Nc2sc3c(c2C#N)CCC3)n1	-8.5%[11.6 µM]	-26.4%	1.2%	-29.7%	79.4µM*	?
CC1CC=CC2C1C(=O)N(Cc1ccccc1)C2c1ccc(F)c(Br)c1 (configuration not stated)	/	/	1.4%	-4.0%	/	-0.7%
CCOC(=O)C1CCCN(S(=O)(=O)c2ccc3[nH]c(=O)ccc3c2)C1 (configuration not stated)	/	19.2%	4.7%	-5.8%[60.1 µM]	-10.8%	10.2%
COc1ccc(C)cc1NS(=O)(=O)c1ccc2oc(=O)c3ncn(C)c3c2c1	/	-11.9%	0.7%	0.7%	-9.3%	18.9%
O=C(c1ccccc1O)N1CCOCC1	-3.5%	67.0%	3.3%	-2.4%	-9.1%	19.7%
O=S(=O)(N=C1C=CC(=NS(=O)(=O)c2ccccc2)c2ccccc21)c1ccccc1	6.5%	/	/	/	50.1µM*	/
CN(C)c1ccc(/C=C2/CCCc3c2nc2ccccc2c3C(=O)O)cc1	/	/	?	79.4µM*	/	?
O=C1C=C(O)CC(c2ccc(Cl)cc2)C1 (configuration not stated)	-7.0%	50.1µM*	-4.6%	-8.7%	?	0.6%
O=C(O)COc1ccccc1/C=N/NC(=O)c1cc2ccccc2cc1O	-8.2%[11.6 µM]	-10.7%	-18.0%	?	-5.2%	14.1µM*
